About 83,000 compounds went through this panel and 20% of them were active in at least one assay; those are over-represented in the sample as a whole.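 Negative percent growth values reflect cell death: -40 means 40% of the cells present at the start died, and -100 means all died.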 Calls of active or inactive are those of the source.
Tested on: MDA-MB-435 melanoma
Experiment: NCI-60 one-dose screen, 48 h (100 = growth as untreated, 0 = no growth, -100 = all killed)
Details: 10 µM unless noted
Protocol: Growth inhibition of the MDA-MB-435 human Melanoma tumor cell line is measured as a screen for anti-cancer activity. Cells are grown in 96 well plates and exposed to the test compound for 48 hours. Compounds are tested at a single concentration, which is 10^-5 M for most compounds. The reported endpoint is percent growth (GI% or GIPRCNT), where numbers from 0 - 100% represent growth inhibition, and numbers from -100% - 0 represent cell death. For example, a value of 40 represents 60% growth inhibition. A value of 0 means no net growth occurred over the course of the experiment. A value of -40 indicates 40% of cells at the beginning of the experiment died by the end of the experiment. A value of -100 means all cells are dead at the end of the experiment.
NCI-60 Human Tumor Cell Lines Screen was performed using the standard one-dose NCI protocol, which is described in more detail at https://dtp.cancer.gov/discovery_development/nci-60/default.htm.
Compounds with GIPRCNT values below 10 were considered active. Activity score was based on GIPRCNT using the following formula: […]
Score is 0 for GIPRCNT values of 100 or above, 50 for GIPRCNT values of 0, and 100 for GIPRCNT values of -100.

SMILES | growth
CCOC(=N)CC(=O)Nc1cccc(C)c1Cl | 98.6% (inactive)
CCOc1ccc(C(=O)O)cc1 | 104% (inactive)
CCOc1ccc2c(c1)c(C)cc(C)[n+]2CC | 73.9% (inactive)
CC1CN(CCO)CC(C)O1 (stereo not given) | 102% (inactive)
Oc1cc(O)c2c(c1)O[C@H](c1ccc(O)c(O)c1)[C@@H](O)C2 | 104% (inactive)
FC(F)(F)c1cc(NC2=NCCN=C(Nc3cc(C(F)(F)F)cc(C(F)(F)F)c3)SS2)cc(C(F)(F)F)c1 | 65.1% (inactive)
CC(=O)Oc1c(Cl)cccc1-c1ccccc1 | 104% (inactive)
CC(=O)CSc1ncnc2nc[nH]c12 | 89.7% (inactive)
COc1nc(Nc2cccc(C(F)(F)F)c2)nc(OC)n1 | 106% (inactive)
O=c1[nH]c(=O)c2cc(Cl)cc(Cl)c2[nH]1 | 113% (inactive)
Cc1cc2nc(C)c(C)nc2cc1C | 105% (inactive)
CC(C)N(C(=O)c1ccccc1)C(C)C | 107% (inactive)
CN(C)Cc1ccccn1 | 103% (inactive)
CCOc1ccncc1[N+](=O)[O-] | 107% (inactive)
O=C(O)c1ccccc1Cc1ccc2c(c1)CCCC2 | 115% (inactive)
C=C1C(=O)C2CCC1C2 (stereo not given) | 105% (inactive)
C=C(OC(C)=O)c1ccccc1 | 107% (inactive)
CCOC(=O)c1ccc(NC(C)=O)o1 | 103% (inactive)
COc1ccc(C2CCCCC2=O)cc1 (stereo not given) | 103% (inactive)
Cc1ccc(S(N)(=O)=O)cc1Cl | 114% (inactive)

SMILES | growth
O=C(c1ccccc1O)N1CCCC1 | 103% (inactive)
C=C1SC(=Nc2c(C)cccc2C)N(c2nc(Cl)nc(Cl)n2)C12CCCCC2 | 93.5% (inactive)
Cc1cc(CC(=O)NCCO)n(CCO)c(=O)c1 | 107% (inactive)
CC(=O)NCNC(C)=O | 107% (inactive)
CCC(/C=C\C(C)=O)CC | 100% (inactive)
O=C1C=C[C@H](O)[C@@]2(CO)O[C@@H]12 | 77% (inactive)
Clc1cccc(Cl)c1CSc1nc2ccccc2n2cccc12 | 66.8% (inactive)
O=C(NCc1ccccc1)/C(=C/c1ccccc1)NC(=O)c1ccccc1 | 113% (inactive)
CCCCNc1ccc(-c2ccc(NCCCC)cc2)cc1 | 40.8% (inactive)
C[n+]1cc2cc3c(cc2c2ccccc21)OCO3 | 64.9% (inactive)
O=C(CCCl)OCCOc1ccccc1 | 110% (inactive)
C=CCNC(=S)N/C=C(/C(=O)c1ccccc1)c1ccccc1 | 98.6% (inactive)
O=C(O)Cc1cccc2ccccc12 | 104% (inactive)
CCCCCCCCCc1ccc(OC(C)=O)cc1 | 109% (inactive)
O=C1CSc2ccccc2N1 | 108% (inactive)
ClCC(Cl)C1CCC(Cl)C(Cl)C1 (stereo not given) | 107% (inactive)
Clc1ccc(-c2noc(/C=C\c3ccccc3)n2)cc1 | 92.7% (inactive)
O=C1C=C(c2ccccc2)C(O)(c2ccccc2)C1 (stereo not given) | 97.4% (inactive)
CC(=O)OC/C(C)=C\CC(C)COC(C)=O (stereo not given) | 94.9% (inactive)
CCCCCCCCCCCCCCCCCC(=O)NCCNC(=O)CCCCCCCCCCCCCCCCC | 94.2% (inactive)

Reference: PubChem BioAssay (NCI)
